These results are taken from PubChem BioAssay (NCATS).

Experiment [1] addresses ATP-dependent 6-phosphofructokinase (Trypanosoma brucei brucei) (UniProt O15648). As to the kind of experiment: qHTS Assay to Find Inhibitors of T. brucei phosphofructokinase: hit validation (AID 492961).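 Note: luminescence reports ADP formed as PFK phosphorylates fructose-6-phosphate with ATP; % is set by controls: 0 for no effect and ±100 for the full control effect.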 In outline:
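ADP-Glo luminescence read-out of ADP formed by 1.25 nM PFK from 0.1 mM ATP and 0.5 mM F6P (TEA pH 8.0, 45 min, RT). Compounds titrated; activity normalized to no-enzyme and full-enzyme controls.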

The target in experiment [2] is Luciferin 4-monooxygenase (Photinus pyralis) (UniProt P08659). As to the kind of experiment: Biochemical firefly luciferase enzyme assay for NPC (AID 624030).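 Note: purified P. pyralis luciferase at 10 nM with luciferin and ATP substrate; 0% = DMSO and -100% = full luciferase inhibition by PTC124 control; nearly all actives have a fitted effect of over 70% in size.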 In outline: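 Direct inhibition of firefly luciferase enzyme (10 nM final, 50 mM Tris Acetate) assessed by luminescence within 5 minutes. Percent activity scaled between DMSO and PTC124 positive control, with concentration-effect curves classified by fit quality and response.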
Chain of Luciferin 4-monooxygenase (Photinus pyralis) (P08659 whole entry, looked up): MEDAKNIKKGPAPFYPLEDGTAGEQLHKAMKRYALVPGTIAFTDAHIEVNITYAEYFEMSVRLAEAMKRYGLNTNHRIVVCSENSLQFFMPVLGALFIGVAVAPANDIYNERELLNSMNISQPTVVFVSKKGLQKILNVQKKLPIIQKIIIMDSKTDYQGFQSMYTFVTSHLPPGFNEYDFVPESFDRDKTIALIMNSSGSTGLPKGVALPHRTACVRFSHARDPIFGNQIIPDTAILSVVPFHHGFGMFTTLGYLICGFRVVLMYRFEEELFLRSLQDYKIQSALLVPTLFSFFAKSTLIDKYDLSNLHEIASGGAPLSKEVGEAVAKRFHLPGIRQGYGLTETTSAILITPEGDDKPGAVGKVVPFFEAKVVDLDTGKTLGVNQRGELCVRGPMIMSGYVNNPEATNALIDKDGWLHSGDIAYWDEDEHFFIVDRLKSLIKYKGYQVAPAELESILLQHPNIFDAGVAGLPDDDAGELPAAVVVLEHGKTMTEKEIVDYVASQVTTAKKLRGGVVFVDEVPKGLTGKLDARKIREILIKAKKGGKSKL

Experiment [3] can be described thus: qHTS profiling for inhibitors of Plasmodium falciparum proliferation (AID 504749).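 Note: 0% = DMSO vehicle and full inhibition = artemisinin control; nearly all actives have a fitted effect of over 60% in size.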 As to conditions: P. falciparum in erythrocytes, SYBR Green DNA, 72 h, at 28.7 µM (top of the series). Summed up:
(§1)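 SYBR Green fluorescence of parasite DNA, read after lysis and overnight dark incubation, measured growth over 72 h in erythrocyte culture at 0.3% parasitemia and 2.5% hematocrit. Data normalised to DMSO and 0.29 uM artemisinin, with plate-drift correction.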
On the technique in general: qHTS replaces the single test concentration by a dilution series.

Experiment [4] concerns AS120. The description is as above. As to conditions: P. falciparum in erythrocytes, SYBR Green DNA, 72 h; series mostly up to 28.7 µM. In outline:
as §1

The test system of experiment [5] is ATS189. The description is as above. As to conditions: P. falciparum in erythrocytes, SYBR Green DNA, 72 h; series mostly up to 28.7 µM. In outline:
as §1

The test system of experiment [6] is CP185. The experiment is described as above. As to conditions: P. falciparum in erythrocytes, SYBR Green DNA, 72 h; series mostly up to 28.7 µM. In outline: as §1
For experiment [7], the system named is CP191. The experiment is described as above. As to conditions: P. falciparum in erythrocytes, SYBR Green DNA, 72 h; series mostly up to 28.7 µM. In outline: as §1
The test system of experiment [8] is CP192. Described as above. As to conditions: P. falciparum in erythrocytes, SYBR Green DNA, 72 h; series mostly up to 28.7 µM. Summed up:
as §1

Experiment [9] relates to CP194. The description is as above. The following applies: P. falciparum in erythrocytes, SYBR Green DNA, 72 h; series mostly up to 28.7 µM. In outline: as §1
Experiment [10] concerns CP201. The experiment is described as above. As to conditions: P. falciparum in erythrocytes, SYBR Green DNA, 72 h; series mostly up to 28.7 µM. In outline:
as §1

The test system of experiment [11] is CP203. The description is as above. As to conditions: P. falciparum in erythrocytes, SYBR Green DNA, 72 h; series mostly up to 28.7 µM. Summed up: as §1
For experiment [12], the system named is CP247. The description is as above. The following applies: P. falciparum in erythrocytes, SYBR Green DNA, 72 h; series mostly up to 28.7 µM. Summed up:
as §1

The subject of experiment [13] is CP291. The experiment is described as above. As to conditions: P. falciparum in erythrocytes, SYBR Green DNA, 72 h; series mostly up to 28.7 µM. In outline:
as §1

Experiment [14] concerns DFO2036. Described as above. The following applies: P. falciparum in erythrocytes, SYBR Green DNA, 72 h; series mostly up to 28.7 µM. Summed up:
as §1

Experiment [15] relates to P94_40. Described as above. As to conditions: P. falciparum in erythrocytes, SYBR Green DNA, 72 h; series mostly up to 28.7 µM. Summed up:
as §1

The test system of experiment [16] is TAB109. The description is as above. As to conditions: P. falciparum in erythrocytes, SYBR Green DNA, 72 h; series mostly up to 28.7 µM. Summed up: as §1
The subject of experiment [17] is TAB113. The description is as above. The following applies: P. falciparum in erythrocytes, SYBR Green DNA, 72 h; series mostly up to 28.7 µM. Summed up:
as §1

For experiment [18], the target named is Rap guanine nucleotide exchange factor 4 (Homo sapiens) (UniProt Q8WZA2). The experiment can be described thus: Confirmatory qHTS for agonist of cAMP-regulated guanine nucleotide exchange factor 4 (EPAC2) (AID 1645884).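 Note: nucleotide exchange releases bodipy-GDP from Rap1 and this lowers its fluorescence; % is set by controls: 0 for no effect and ±100 for the full control effect; nearly all actives have a fitted effect of over 65% in size.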
Chain of Rap guanine nucleotide exchange factor 4 (Homo sapiens) (Q8WZA2 whole entry, looked up): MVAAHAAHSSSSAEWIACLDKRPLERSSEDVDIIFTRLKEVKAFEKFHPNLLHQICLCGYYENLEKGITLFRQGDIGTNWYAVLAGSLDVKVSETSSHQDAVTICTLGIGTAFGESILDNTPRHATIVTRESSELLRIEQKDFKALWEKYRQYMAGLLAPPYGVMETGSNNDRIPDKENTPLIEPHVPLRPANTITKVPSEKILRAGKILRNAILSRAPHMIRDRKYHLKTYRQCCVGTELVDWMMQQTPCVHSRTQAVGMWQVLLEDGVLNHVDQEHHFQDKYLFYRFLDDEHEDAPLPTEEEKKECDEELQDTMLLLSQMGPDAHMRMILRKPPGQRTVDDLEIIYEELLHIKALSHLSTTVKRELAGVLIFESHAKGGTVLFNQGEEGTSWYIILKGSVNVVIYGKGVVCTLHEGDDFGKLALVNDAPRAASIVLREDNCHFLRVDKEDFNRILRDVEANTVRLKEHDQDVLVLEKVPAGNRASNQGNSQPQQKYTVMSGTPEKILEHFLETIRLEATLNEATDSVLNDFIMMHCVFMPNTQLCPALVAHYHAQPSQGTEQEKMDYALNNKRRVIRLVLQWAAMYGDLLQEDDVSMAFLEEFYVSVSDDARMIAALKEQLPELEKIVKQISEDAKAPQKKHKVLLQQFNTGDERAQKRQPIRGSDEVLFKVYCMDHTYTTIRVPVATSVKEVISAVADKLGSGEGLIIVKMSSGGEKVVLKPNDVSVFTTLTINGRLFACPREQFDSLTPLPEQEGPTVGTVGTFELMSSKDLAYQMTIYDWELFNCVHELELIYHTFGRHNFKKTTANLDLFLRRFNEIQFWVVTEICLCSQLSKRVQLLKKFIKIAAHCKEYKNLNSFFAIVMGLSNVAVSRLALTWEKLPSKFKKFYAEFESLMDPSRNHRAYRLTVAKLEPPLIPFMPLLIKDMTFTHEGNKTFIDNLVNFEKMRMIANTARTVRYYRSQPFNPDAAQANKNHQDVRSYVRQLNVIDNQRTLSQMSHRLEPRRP
Experiment [19] has the same target. As to the kind of experiment: Confirmatory qHTS for antagonist of cAMP-regulated guanine nucleotide exchange factor 4 (EPAC2) (AID 1645885). Note: nearly all actives have a fitted effect of over 25% in size. Note: potency is the fitted concentration of half-maximal effect.
A short description of experiment [20]: qHTS assay for cell viability of HEK293 cells (AID 743288). For max response: % is set by controls: 0 for no effect and ±100 for the full control effect. Note: nearly all actives have a fitted effect of over 50% in size. Note: potency is the fitted concentration of half-maximal effect. As to conditions: ATP luminescence (CellTiter-Glo), 18 h; max response: stronger effect = lower value. Summed up: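 ATP luminescence (CellTiter-Glo) reports metabolically competent cell number after parental HEK293 cells, 2,000/well, were treated with DMSO-dissolved compounds for 18 h at 37 C; reagent incubation 30 min, room temperature.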

Records with an inconclusive call do not appear. The source holds several records for some structures; these can differ, active in one and inactive in another. Values without a mark were called inactive. Calls of active or inactive are those of the source. Calls come from the whole dose curve; as a rule, active = well fitted curve in the direction sought with a large enough effect; inconclusive = small, poorly fitted or top-dose-only effect, or another doubt; inactive = no such curve, though single readings can be large; an effect the other way counts as inactive or inconclusive.

Chain of ATP-dependent 6-phosphofructokinase (Trypanosoma brucei brucei) (O15648 whole entry, looked up): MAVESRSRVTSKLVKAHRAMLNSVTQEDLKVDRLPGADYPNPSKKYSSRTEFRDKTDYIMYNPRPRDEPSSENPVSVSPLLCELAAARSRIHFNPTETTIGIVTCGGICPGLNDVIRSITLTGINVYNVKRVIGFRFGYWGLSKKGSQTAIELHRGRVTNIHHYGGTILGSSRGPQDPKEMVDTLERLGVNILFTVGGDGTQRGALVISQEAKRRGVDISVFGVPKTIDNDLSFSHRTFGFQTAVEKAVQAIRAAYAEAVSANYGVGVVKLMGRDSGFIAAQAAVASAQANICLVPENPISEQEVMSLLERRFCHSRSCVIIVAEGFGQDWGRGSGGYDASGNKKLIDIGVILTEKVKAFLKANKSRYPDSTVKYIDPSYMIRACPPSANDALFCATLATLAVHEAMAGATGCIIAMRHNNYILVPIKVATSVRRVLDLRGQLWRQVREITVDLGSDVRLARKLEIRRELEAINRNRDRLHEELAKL

For `CCN(CC)CCO[C@H]1CC[C@@]2(C)C(=CC[C@@H]3[C@H]2CC[C@]2(C)C(=O)CC[C@H]32)C1`, the Potency result in experiment [1], in [2], in experiment [4], in experiment [5], in [6] and in [7] was “inactive” each time. Also, the Potency entry in [8], in [9], in experiment [10], in experiment [11], in experiment [12] and in experiment [13] was “inactive” each time. Besides, the Potency entry in experiment [14], in [15], in experiment [16] and in [17] was “inactive” in each case. Besides, the activity, negative = inhibition in experiment [3] (parasite line A) is -0.0219%; in experiment [3] (parasite line B), 10.7%.
`C[C@H]1C[C@H](C)C(=O)[C@@H]([C@H](O)CC2CC(=O)NC(=O)C2)C1`: the Potency entry in [2] is “inactive”.
Consider `CN1Cc2ccccc2[C@@H]2c3cccc4[nH]cc(c34)C[C@H]21`, for which the result in experiment [18] was inactive. In [19], the Potency entry is “inactive”.
As for `CCCn1c(C)c(C(=O)c2cccc3ccccc23)c2ccccc21`, the outcome in experiment [18] was inactive.
As to `O=C1CS[C@@H](c2ccccc2Cl)c2cc(Cl)ccc2N1`, in experiment [19], the Potency is 49.4 µM (active).
`C=C(C)CN1CC[C@@]23c4c5ccc(O)c4O[C@H]2c2[nH]c4ccccc4c2C[C@]3(O)[C@@H]1C5`: in [18], the result was inactive.
For the compound `CC(C)(c1ccc(OCC2CO2)cc1)c1ccc(OCC2CO2)cc1` (stereo unspecified), in experiment [20], the Potency is 70.8 µM (active) and the max response is -24%.
